Results from the supplement of paper PMC8975748.
Counter-ions that a name gives are not always drawn.

test system: Saccharomyces cerevisiae BY4741 SeMeCo community; experiment: z-score of prototroph abundance vs DMSO median; higher = larger share of this subpopulation than in DMSO controls; conditions: 10 µM; 24 h; SM minimal medium; subpopulation (auxotrophy): Prototroph
Protocol: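 Fluorescent four-plasmid SeMeCo (self-establishing metabolically cooperating S. cerevisiae BY4741 community; plasmids pH-mRuby2, pL-mWasabi, pU-eCFP, pM-TagRFP657) was grown 24 h in minimal SM medium with each Selleck FDA-approved drug at 10 µM in 384-well plates. Cells were fixed and imaged by high-content confocal microscopy. For each auxotrophic subpopulation (and the prototroph), a z-score gives the deviation from the DMSO vehicle-control population median.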

Structure (SMILES) | z-score of prototroph abundance
Cc1cc(C(C#N)c2ccc(Cl)cc2)c(Cl)cc1NC(=O)c1cc(I)cc(I)c1O (stereo not given) [Closantel] | 0
CCN1CC2(OC(=O)c3ccccc3NC(C)=O)CCC(OC)C34C1C(CC23)C1(O)CC(OC)C2CC4C1(O)C2OC (stereo not given) [Lappaconitine] | 0.24
COC(=O)C1=CCCN(C)C1 [Arecoline HBr] | -0.55
Nc1ccncc1 [4-Aminopyridine] | -0.05
CCCN1C[C@H](CSC)C[C@@H]2c3cccc4[nH]cc(c34)C[C@H]21 [Pergolide Mesylate] | 0.88
CN(C)[C@@H]1C(=O)C(C(N)=O)=C(O)[C@@]2(O)C(=O)C3=C(O)c4c(O)cccc4[C@@](C)(O)[C@H]3C[C@@H]12 [Tetracycline HCl] | -0.24
CC(=O)OCC1=C(C(=O)O)N2C(=O)C(N)C2SC1 (stereo not given) [7-Aminocephalosporanic acid] | 0.2
NCCc1c[nH]c2ccc(O)cc12 [Serotonin HCl] | 0.67
C[N+]12CCC(CC1)C(OC(=O)C(O)(c1ccccc1)c1ccccc1)C2 (stereo not given) [Clidinium Bromide] | 0.13
N[C@@H]1C[C@H]1c1ccccc1 [Tranylcypromine (2-PCPA) HCl] | 0.44
O=[N+]([O-])C(Br)(CO)CO [Bronopol] | -0.24
CC(=O)O[C@H]1C[C@@H]2CC[C@@H]3[C@H](CC[C@@]4(C)[C@H]3C[C@H]([N+]3(C)CCCCC3)[C@@H]4OC(C)=O)[C@@]2(C)C[C@@H]1[N+]1(C)CCCCC1 [Pancuronium dibromide] | 0.97
C[C@H]1O[C@H](O[C@H]2[C@H](O)[C@@H](O)[C@@H](O)[C@H](O)[C@@H]2O)[C@@H](N)C[C@@H]1NC(=N)C(=O)O [Kasugamycin hydrochloride] | 0.23
COc1ccc2c3c([nH]c2c1)C(C)=NCC3 [Harmaline] | 3.47
O=c1[nH]c2ccccc2n1CCCN1CCC(n2c(=O)[nH]c3cc(Cl)ccc32)CC1 [Domperidone] | -0.65
C[N+](C)(C)CCCCCCCCCC[N+](C)(C)C [Decamethonium Bromide] | 0.58
Nc1nc(N)nc(NC2CC2)n1 [Cyromazine] | -1.21
CN1[C@@H]2C[C@@H](OC(=O)[C@H](CO)c3ccccc3)C[C@H]1[C@@H]1O[C@@H]12 [Scopolamine HBr] | 0.86
CCCCCCCCCCCCCCCC[n+]1ccccc1 [Cetylpyridinium Chloride] | -12.7
C=C[C@H]1CN2CC[C@H]1C[C@H]2[C@H](O)c1ccnc2ccccc12 [Cinchonidine] | -0.41

Structure (SMILES) | z-score of prototroph abundance
CCC1=C[C@H]2CN3CCc4c([nH]c5ccccc45)[C@](C(=O)OC)(C2)[C@H]13 [Catharanthine] | 0.37
CN1[C@@H]2CC[C@H]1C[C@@H](OC(=O)[C@H](CO)c1ccccc1)C2 [Hyoscyamine] | 0.38
CC(NC(C)(C)C)C(=O)c1cccc(Cl)c1 (stereo not given) [Amfebutamone (Bupropion) HCl] | 0.49
Cc1cc(O)ccc1Cl [Chlorocresol] | 0.71
CN(C)[C@@H]1C(=O)C(C(N)=O)=C(O)[C@@]2(O)C(=O)C3=C(O)c4c(O)cccc4[C@@](C)(O)[C@H]3[C@H](O)[C@@H]12 [Oxytetracycline (Terramycin)] | -0.34
COc1ccc(C(CN(C)C)C2(O)CCCCC2)cc1 (stereo not given) [Venlafaxine] | 0.19
CC[N+](C)(CC)CCOC(=O)C(O)(c1ccccc1)c1ccccc1 [Methylbenactyzine Bromide] | 1.09
CC[C@@H](C(N)=O)N1CCCC1=O [Levetiracetam] | 0.59
COc1ccc(C(CN(C)C)C2(O)CCCCC2)cc1 (stereo not given) [Venlafaxine HCl] | 0
C[N+]1(C)[C@@H]2C[C@@H](OC(=O)[C@H](CO)c3ccccc3)C[C@H]1[C@@H]1O[C@@H]12 [Methscopolamine] | -0.68
CC(C)N(CCC(C(N)=O)(c1ccccc1)c1ccccn1)C(C)C (stereo not given) [Disopyramide] | -0.35
CN1c2ccccc2C(NCCCCCCC(=O)O)c2ccc(Cl)cc2S1(=O)=O (stereo not given) [Tianeptine sodium] | 0
C=C(C)[C@H]1Cc2c(ccc3c2O[C@@H]2COc4cc(OC)c(OC)cc4[C@@H]2C3=O)O1 [Rotenone (Barbasco)] | -0.73
COc1ccc2[nH]cc(CCN)c2c1 [5-Methoxytryptamine] | -0.96
C=CC[C@]1(O)CC[C@H]2[C@@H]3CCC4=CC(=O)CCC4=C3C=C[C@@]21C [Altrenogest] | 0.56
CC[C@@]1(O)C(=O)OCc2c1cc1n(c2=O)Cc2cc3ccccc3nc2-1 [Camptothecin] | 0.34
CCN(C)C(=O)Oc1cccc([C@H](C)N(C)C)c1 [Rivastigmine] | -0.39
CC(C)=CCOc1c2occc2cc2ccc(=O)oc12 [Imperatorin] | -0.8
O=c1cccc2n1C[C@@H]1CNC[C@H]2C1 [Cytisine] | 0.46
O=C(O[C@H]1C[C@H]2CC[C@@H](C1)[N+]21CCCC1)C(O)(c1ccccc1)c1ccccc1 [Trospium chloride] | 0.42
